# Laboratory results: PubChem BioAssay (EPA / NIEHS)
# Several values for one entry are separate records, joined by “and”; a condition that tells them apart may be missing. Identical values can stand only once. The source holds several records for some structures; these can differ, active in one and inactive in another. Activity calls are given as the source filed them. How the source made its calls: active means hit-call score of the fitted dose curve at least 0.9, where 1 is the maximum; inactive means score below 0.9.
# What was measured:
# [1] = read-out: Thrombomodulin, THBD (gene 7056); test: BSK_CASM3C_Thrombomodulin: BioMAP Diversity Plus: CASM3C Assay for Thrombomodulin Biomarker Activity (AID 2283051); details: primary human coronary artery smooth muscle cells; actives raise or lower the signal;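 further: thrombomodulin protein level measured by ELISA 24 h after dosing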
# [2] = read-out: Tissue Factor, F3 (gene 2152); test: BSK_CASM3C_TissueFactor: BioMAP Diversity Plus: CASM3C Assay for Tissue Factor Biomarker Activity (AID 2283052); details: primary human coronary artery smooth muscle cells; actives raise or lower the signal;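 further: cell surface tissue factor protein level read by ELISA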
# [3] = read-out: Interferon-gamma inducible Protein 10 (IP10), CXCL10 (gene 3627); test: BSK_hDFCGF_IP10: BioMAP Diversity Plus: hDFCGF Assay for Interferon-gamma inducible Protein 10 (IP10) Biomarker Activity (AID 2283053); details: primary human foreskin fibroblasts; actives raise or lower the signal
# In short: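 Primary foreskin fibroblasts, human; 24 h compound exposure; IP-10 by ELISA; bidirectional fit vs DMSO.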
# [4] = read-out: Urokinase-type plasminogen activator receptor (uPAR), PLAUR (gene 5329); test: BSK_CASM3C_uPAR: BioMAP Diversity Plus: CASM3C Assay for Urokinase-type plasminogen activator receptor (uPAR) Biomarker Activity (AID 2283054); details: primary human coronary artery smooth muscle cells; actives raise or lower the signal;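 further: cell-surface uPAR protein level quantified by ELISA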
# [5] = read-out: Vascular cell adhesion molecule 1 (VCAM1), VCAM1 (gene 7412); test: BSK_CASM3C_VCAM1: BioMAP Diversity Plus: CASM3C Assay for Vascular cell adhesion molecule 1 (VCAM1) Biomarker Activity (AID 2283055); details: primary human coronary artery smooth muscle cells; actives raise or lower the signal;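 further: VCAM-1 protein level quantified by ELISA on the cells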
# [6] = read-out: Collagen III, COL3A1 (gene 1281); test: BSK_hDFCGF_CollagenIII: BioMAP Diversity Plus: hDFCGF Assay for Collagen III Biomarker Activity (AID 2283056); details: primary human foreskin fibroblasts; actives raise or lower the signal
# In short: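 Human foreskin primary fibroblasts were exposed to test chemicals for 24 h, after which collagen III was quantified by ELISA. Activity was fitted bidirectionally against DMSO as negative control and baseline.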
# [7] = read-out: Epidermal growth factor receptor (EGFR), EGFR (gene 1956); test: BSK_hDFCGF_EGFR: BioMAP Diversity Plus: hDFCGF Assay for Epidermal growth factor receptor (EGFR) Biomarker Activity (AID 2283057); details: primary human foreskin fibroblasts; actives raise or lower the signal
# In short: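 hDFCGF system, primary human foreskin fibroblasts; compound 24 h; EGFR measured by ELISA; DMSO = negative control/baseline; bidirectional fitting.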
# [8] = read-out: Interleukin-8 (IL8), CXCL8 (gene 3576); test: BSK_hDFCGF_IL8: BioMAP Diversity Plus: hDFCGF Assay for Interleukin-8 (IL8) Biomarker Activity (AID 2283058); details: primary human foreskin fibroblasts; actives raise or lower the signal
# In short: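 hDFCGF human dermal fibroblasts; 24 h chemical exposure; IL-8 by ELISA; bidirectional curve fit vs DMSO baseline; gain or loss of signal scored.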
# [9] = BSK_hDFCGF_Proliferation: Cell Proliferation Assessment in the BioMAP Diversity Plus: hDFCGF Assay (AID 2283059); details: primary human foreskin fibroblasts;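 further: curves fitted for both rise and fall of signal versus DMSO baseline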
# In short: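 This proliferation readout used SRB total-protein staining of human foreskin fibroblasts […], normalized to DMSO with bidirectional curve fitting.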
# [10] = read-out: Macrophage colony-stimulating factor (MCSF), CSF1 (gene 1435); test: BSK_hDFCGF_MCSF: BioMAP Diversity Plus: hDFCGF Assay for Macrophage colony-stimulating factor (MCSF) Biomarker Activity (AID 2283060); details: primary human foreskin fibroblasts; actives raise or lower the signal
# In short: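 Human foreskin primary fibroblasts were treated with test chemical for 24 h, and M-CSF was then measured by ELISA. Data were fitted bidirectionally against DMSO as the negative control and activity baseline.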
# [11] = BSK_hDFCGF_SRB: Viability Assessment in the BioMAP Diversity Plus: hDFCGF Assay (AID 2283061); details: primary human foreskin fibroblasts;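 further: cells exposed to compound for 24 h before the read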
# In short: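 Human foreskin primary fibroblasts were treated with compound and assessed 24 h after dosing. Total protein was measured by sulforhodamine B staining (0.1% SRB after 10% TCA fixation, 560 nm read) as a cytotoxicity marker, with bidirectional fitting against DMSO baseline.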
# [12] = read-out: TIMP metallopeptidase inhibitor 1 (TIMP1), TIMP1 (gene 7076); test: BSK_hDFCGF_TIMP1: BioMAP Diversity Plus: hDFCGF Assay for TIMP metallopeptidase inhibitor 1 (TIMP1) Biomarker Activity (AID 2283062); details: primary human foreskin fibroblasts; actives raise or lower the signal
# In short: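 Primary human foreskin fibroblasts in the hDFCGF system were dosed with compound for 24 h, then TIMP-1 was measured by ELISA. Activity was fitted bidirectionally relative to DMSO control; parallel SRB staining assessed cytotoxicity.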
# [13] = read-out: Monokine induced gamma interferon (MIG), CXCL9 (gene 4283); test: BSK_hDFCGF_MIG: BioMAP Diversity Plus: hDFCGF Assay for Monokine induced gamma interferon (MIG) Biomarker Activity (AID 2283063); details: primary human foreskin fibroblasts; actives raise or lower the signal
# In short: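 ELISA read-out of MIG from primary human dermal fibroblasts 24 h post-dosing. Gain or loss of signal fitted bidirectionally, DMSO as baseline.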
# [14] = read-out: Matrix Metallopeptidase 1 (MMP1), MMP1 (gene 4312); test: BSK_hDFCGF_MMP1: BioMAP Diversity Plus: hDFCGF Assay for Matrix Metallopeptidase 1 (MMP1) Biomarker Activity (AID 2283064); details: primary human foreskin fibroblasts; actives raise or lower the signal
# In short: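 Primary human foreskin fibroblasts exposed to chemicals for 24 h; MMP1 measured by ELISA. Cytotoxicity tracked by SRB staining in parallel cultures; bidirectional fit relative to DMSO.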
# [15] = read-out: Plasminogen activator inhibitor-1 (PAI1), SERPINE1 (gene 5054); test: BSK_hDFCGF_PAI1: BioMAP Diversity Plus: hDFCGF Assay for Plasminogen activator inhibitor-1 (PAI1) Biomarker Activity (AID 2283066); details: primary human foreskin fibroblasts; actives raise or lower the signal
# In short: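 Primary dermal fibroblasts (human foreskin), hDFCGF system; compound 24 h; PAI-1 by ELISA; bidirectional fit vs DMSO control.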
# [16] = read-out: Intercellular Adhesion Molecule 1 (ICAM1), ICAM1 (gene 3383); test: BSK_KF3CT_ICAM1: BioMAP Diversity Plus: KF3CT Assay for Intercellular Adhesion Molecule 1 (ICAM1) Biomarker Activity (AID 2283067); details: primary human keratinocytes with fibroblasts; actives raise or lower the signal
# In short: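 Human keratinocyte plus foreskin fibroblast primary co-culture was exposed to chemical for 24 h. ICAM-1 was then quantified by ELISA, and the data were fit bidirectionally against DMSO as the negative control and baseline.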
# [17] = read-out: Interferon-gamma inducible Protein 10 (IP10), CXCL10 (gene 3627); test: BSK_KF3CT_IP10: BioMAP Diversity Plus: KF3CT Assay for Interferon-gamma inducible Protein 10 (IP10) Biomarker Activity (AID 2283068); details: primary human keratinocytes with fibroblasts; actives raise or lower the signal
# In short: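 Signal is secreted/surface IP-10 by ELISA in a human primary skin co-culture of keratinocytes and foreskin fibroblasts, taken 24 h post-dosing; DMSO served as negative control.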
# [18] = BSK_KF3CT_SRB: Viability Assessment in the BioMAP Diversity Plus: KF3CT Assay (AID 2283069); details: primary human keratinocytes with fibroblasts;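 further: fitted for both signal gain and loss against DMSO baseline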
# In short: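 Human keratinocyte and foreskin fibroblast co-culture exposed to chemical for 24 h. Total protein measured in parallel cultures by 0.1% sulforhodamine B staining after 10% TCA fixation, read at 560 nm; bidirectional fit relative to DMSO.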
# [19] = read-out: Interleukin-1 alpha (IL1a), IL1A (gene 3552); test: BSK_KF3CT_IL1a: BioMAP Diversity Plus: KF3CT Assay for Interleukin-1 alpha (IL1a) Biomarker Activity (AID 2283070); details: primary human keratinocytes with fibroblasts; actives raise or lower the signal
# In short: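 Primary human keratinocyte plus foreskin fibroblast co-culture, dosed and measured at 24 h in 96-well plates. IL-1a level quantified by ELISA; bidirectional fit relative to DMSO.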
# [20] = read-out: Vascular cell adhesion molecule 1 (VCAM1), VCAM1 (gene 7412); test: BSK_hDFCGF_VCAM1: BioMAP Diversity Plus: hDFCGF Assay for Vascular cell adhesion molecule 1 (VCAM1) Biomarker Activity (AID 2283065); details: primary human foreskin fibroblasts; actives raise or lower the signal
# In short: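 Primary human foreskin fibroblasts (hDFCGF system) were dosed with chemical and VCAM-1 was measured by ELISA 24 h later. Bidirectional curve fitting used DMSO as negative control and activity baseline.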
smiles,measurement,setting,value
OCC(F)(OC(F)(F)C(F)(OC(F)(F)C(F)(F)C(F)(F)F)C(F)(F)F)C(F)(F)F (stereo not given),outcome,[1],inactive
same,outcome,[2],inactive
same,AC50,[3],2.4 µM (active) and 2.74 µM (active)
same,outcome,[4],inactive
same,outcome,[5],inactive
same,AC50,[6],2.23 µM (active) and 1.98 µM (active)
same,AC50,[7],5.4 µM (active)
same,outcome,[7],inactive
same,AC50,[8],5.05 µM (active)
same,outcome,[8],inactive
same,AC50,[9],4.48 µM (active) and 4.13 µM (active)
same,AC50,[10],2.34 µM (active) and 1.91 µM (active)
same,AC50,[11],6.02 µM (active) and 5.36 µM (active)
same,AC50,[12],3.33 µM (active)
same,AC50,[13],2.24 µM (active) and 2.52 µM (active)
same,AC50,[14],4.57 µM (active) and 4.92 µM (active)
same,AC50,[15],6.18 µM (active)
same,outcome,[15],inactive
same,AC50,[16],4.83 µM (active) and 3.33 µM (active)
same,AC50,[17],5.01 µM (active) and 4.55 µM (active)
same,AC50,[18],5.66 µM (active) and 4.19 µM (active)
same,outcome,[19],inactive
CCC(=O)OCC=Cc1ccccc1,outcome,[1],inactive
same,outcome,[2],inactive
same,outcome,[3],inactive
same,outcome,[4],inactive
same,outcome,[5],inactive
same,outcome,[6],inactive
same,outcome,[7],inactive
same,outcome,[8],inactive
same,outcome,[9],inactive
same,outcome,[10],inactive
same,outcome,[11],inactive
same,outcome,[12],inactive
same,outcome,[13],inactive
same,outcome,[14],inactive
same,outcome,[15],inactive
same,outcome,[16],inactive
same,outcome,[17],inactive
same,outcome,[18],inactive
same,outcome,[19],inactive
CC=CC(=O)C1=C(C)C=CCC1(C)C,outcome,[1],inactive
same,outcome,[2],inactive
same,outcome,[3],inactive
same,outcome,[4],inactive
same,outcome,[5],inactive
same,outcome,[6],inactive
same,outcome,[7],inactive
same,outcome,[8],inactive
same,outcome,[9],inactive
same,outcome,[10],inactive
same,outcome,[11],inactive
same,outcome,[12],inactive
same,outcome,[13],inactive
same,outcome,[14],inactive
same,outcome,[20],inactive
same,AC50,[15],0.016 µM (active)
same,outcome,[16],inactive
same,outcome,[17],inactive
same,outcome,[18],inactive
same,outcome,[19],inactive
CC(C)CCCC(C)(C)O,outcome,[1],inactive
same,outcome,[2],inactive
same,outcome,[3],inactive
same,outcome,[4],inactive
same,outcome,[5],inactive
same,outcome,[6],inactive
same,outcome,[7],inactive
same,outcome,[8],inactive
same,outcome,[9],inactive
same,outcome,[10],inactive
same,outcome,[11],inactive
same,outcome,[12],inactive
same,outcome,[13],inactive
same,outcome,[14],inactive
same,outcome,[15],inactive
same,outcome,[16],inactive
same,outcome,[17],inactive
same,outcome,[18],inactive
same,outcome,[19],inactive
CCOC(=O)CCCCCCCCC(=O)OCC,outcome,[1],inactive
same,outcome,[2],inactive
same,outcome,[3],inactive
same,outcome,[4],inactive
same,outcome,[5],inactive
same,outcome,[6],inactive
same,outcome,[7],inactive
same,outcome,[8],inactive
same,outcome,[9],inactive
same,outcome,[10],inactive
same,outcome,[11],inactive
same,outcome,[12],inactive
same,outcome,[13],inactive
same,outcome,[14],inactive
same,outcome,[20],inactive
same,outcome,[15],inactive
same,outcome,[16],inactive
same,outcome,[17],inactive
same,outcome,[18],inactive
same,outcome,[19],inactive
O=C(O)C(F)(F)C(F)(F)C(F)(F)C(F)(F)C(F)(F)C(F)(F)C(F)(F)C(F)F,outcome,[1],inactive
same,outcome,[2],inactive
same,outcome,[3],inactive
same,outcome,[4],inactive
same,outcome,[5],inactive
same,AC50,[6],10.7 µM (active)
same,outcome,[6],inactive
same,outcome,[7],inactive
same,outcome,[8],inactive
same,outcome,[9],inactive
same,outcome,[10],inactive
same,AC50,[11],20.1 µM (active) and 15.8 µM (active)
same,outcome,[12],inactive
same,outcome,[13],inactive
same,outcome,[14],inactive
same,outcome,[15],inactive
same,outcome,[16],inactive
same,outcome,[17],inactive
same,outcome,[18],inactive
same,outcome,[19],inactive
